ELG1 DNA repair – inhibitors of ELG1-dependent DNA repair in HEK293T cells; HEK293T ELG1-luciferase reporter, luminescence, 16 h; DNA damage induced by 5-fluorouridine; Potency, µM (top dose mostly 46.1 µM), for inactives: at the highest dose activity change, negative = inhibition, usual class: inhibitors; 2.3% of 330,000 active; AID 504467; note: potency is the fitted concentration of half-maximal effect; nearly all actives have a fitted effect of over 55% in size
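5-Fluorouridine DNA damage + compound/DMSO, 2,000 cells/well, 16 h, 37 °C/5% CO2. ONE-Glo, 30 min RT, luminescence. Readout = decrease in reporter signal.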
VP16 counter – Gal4-VP16 reporter inhibition counter-screen | Drosophila S2 Gal4-VP16 UAS-luciferase, luminescence, 20 h | AID 2546 | 3.5% of 310,000 active | Potency, µM (highest dose often 53.6 µM), for the others: at the top dose activity, negative = inhibition, most hits filed as inhibitors;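 note: Gal4-VP16 expression switched on by copper sulfate through the metallothionein promoter; potency is the fitted concentration of half-maximal effect; nearly all actives have a fitted effect of over 50% in size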
RORg inh – ROR gamma (mouse) transcription inhibition. P51450. 5.4% of 310,000 active. AID 2551. Drosophila S2 Gal4-RORgamma UAS-luciferase reporter, 20 h. Potency, µM (doses to about 53.6 µM), for inactives: top-dose activity change, negative = inhibition, hits mostly inhibitors; note: potency is the fitted concentration of half-maximal effect; nearly all actives have a fitted effect of over 60% in size
Target sequence (P51450 whole entry, looked up, the tested form may be a part): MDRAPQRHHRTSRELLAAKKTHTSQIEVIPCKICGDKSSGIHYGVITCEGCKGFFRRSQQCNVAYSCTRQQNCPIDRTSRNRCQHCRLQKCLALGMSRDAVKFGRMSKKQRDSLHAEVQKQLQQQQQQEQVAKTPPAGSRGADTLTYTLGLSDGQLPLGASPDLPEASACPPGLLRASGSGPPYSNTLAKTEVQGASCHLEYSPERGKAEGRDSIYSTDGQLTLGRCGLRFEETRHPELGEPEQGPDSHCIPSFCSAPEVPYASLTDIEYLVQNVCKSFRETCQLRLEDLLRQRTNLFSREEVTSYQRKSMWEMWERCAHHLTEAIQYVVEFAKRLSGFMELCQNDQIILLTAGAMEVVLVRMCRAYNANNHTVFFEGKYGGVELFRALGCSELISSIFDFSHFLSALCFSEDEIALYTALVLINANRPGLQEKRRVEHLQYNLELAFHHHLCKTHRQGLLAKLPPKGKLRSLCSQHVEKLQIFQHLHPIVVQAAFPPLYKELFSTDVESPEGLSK
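Compounds are pin-transferred onto Drosophila Schneider cells expressing a copper-inducible Gal4–ROR gamma transactivation domain fusion. After 1 hr, copper sulfate is added to 700 uM final; luciferase is read 20 hr later.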
DT40 TDP1 CPT – DT40-hTDP1 cell growth loss with CPT | chicken DT40 Tdp1-/-;hTDP1 cells + 20 nM CPT, ATP luminescence, 48 h | Potency, µM (series often up to 46.2 µM), for the others: at the highest dose activity change, negative = growth inhibition, most hits filed as inhibitors | 12% of 420,000 active | AID 686979; note: potency is the fitted concentration of half-maximal effect; nearly all actives have a fitted effect of over 55% in size
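Chicken DT40 Tdp1-/- cells complemented with human TDP1, 400 cells/well, exposed to compounds plus 20 nM camptothecin for at least 48 h at 37 C; viability read as ATP content by CellTiter-Glo luminescence.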
DT40 TDP1 no CPT – qHTS for Inhibitors of human tyrosyl-DNA phosphodiesterase 1 (TDP1): qHTS in cells in absence of CPT; 15% of 420,000 active; Potency, µM (doses to about 46.2 µM), for the others: at the top dose activity change, negative = growth inhibition, usual class: inhibitors; DT40 Tdp1-/- hTDP1 cells, no CPT, ATP luminescence, 48 h; note: potency is the fitted concentration of half-maximal effect; nearly all actives have a fitted effect of over 55% in size
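A cellular qHTS used chicken DT40 cells lacking endogenous Tdp1 but carrying stably transfected human TDP1. Compounds were applied without camptothecin, and cell growth kinetics were judged by ATP-dependent luminescence after ≥48 hr.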
IL-1B inflam inh – inflammasome signaling inhibition, IL-1 beta readout | THP-1 LPS/ATP IL-1B secretion, AlphaLISA, 16 h; stronger effect = lower value | activity change, % at 57.5 µM | 4.7% of 360,000 active; in the data active = activity change below about -50%; inconclusive = mostly about -30% to -49%
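Secreted IL-1B measured by AlphaLISA bead assay after 16 h compound exposure of THP-1 cells; compounds (final up to 57.5 uM) added 1 h before LPS (250 ng/mL) and ATP (1.25 mM) stimulation; lower signal means less secretion.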
The depositor's hits bear a star; u = inconclusive; x = not tested or not shown; [ ] = another dose, or the depositor's remark. This is a sample that favours compounds with a hit; in the whole collection about 21% have one here. Unless noted, calls come from the whole dose curve; as a rule, active = well fitted curve in the direction sought with a large enough effect; inconclusive = small, poorly fitted or top-dose-only effect, or another doubt; inactive = no such curve, though single readings can be large; an effect the other way counts as inactive or inconclusive. % is set by controls: 0 for no effect and ±100 for the full control effect.

SMILES	ELG1 DNA repair	VP16 counter	RORg inh	DT40 TDP1 CPT	DT40 TDP1 no CPT	IL-1B inflam inh
Cc1c(-c2ccccc2)c(P(=O)(N2CCOCC2)N2CCOCC2)c2ccccn12	1%	-10%	-6%	26µM*	u	3
CC(=O)Nc1cc(-c2ccccc2F)cn2c(-c3ccccc3)cnc12	x	x	x	16µM*	u	-25
CCc1c(C)nc2ncnn2c1NCc1cccs1	u	-6%	3%	u	26µM*	-6
COc1cccc(NC(=O)CSc2nccn2Cc2ccc3c(c2)OCO3)c1	x	x	x	-29%	u	x
COc1ccccc1Nc1ncnc2c1nc1n2CCCC1	x	x	x	7.3µM*	8.2µM*	x
Cc1ccc(-n2c(Cc3cccs3)nnc2SCC(=O)Nc2ccc(F)c(F)c2)cc1	-18%	-1%	12%	-10%	-18%	3
COc1ccc(CCNC(=O)[C@@H](NC(=O)N2CCn3c2nc2ccccc23)C(C)C)cc1OC	-22%	2%	-14%	u	u	-13
Cc1cc(C)n(-c2nnc(C)c(=O)[nH]2)n1	-2%	-10%	16µM*	-4%	-4%	16
CCNc1nc(N2CCOCC2)nc(N(c2ccccc2)c2ccccc2)n1	-1%	3%	42%	-7%	-2%	33
COc1ccccc1-c1nnc2n1N=C(c1ccc(O)c(O)c1)CS2	-1%	-6%	-23%	6.5µM*	6.5µM*	115
Cc1ccc(NC(=O)CN2C(=O)COc3ccc(S(=O)(=O)N4CCCC4)cc32)cc1C	15%	2%	10%	-1%	u	-52*
CN(C)C(=O)c1cccc(-c2cnc3c(NC=O)cc(-c4cccc(F)c4)cn23)c1	x	x	x	21µM*	15µM*	2
CSCCOC(=O)c1[nH]c2c(c1C)C(=O)CC(c1ccco1)C2 (centres undefined)	-19%	3%	u	0.73µM*	0.82µM*	53
CCCCOc1ccc(CSc2nnc(C)n2N)cc1[N+](=O)[O-]	u	-29%	-19%	-8%	-3%	2
C=CCN(Cc1nc(-c2ccccc2)no1)C(=O)c1ccoc1C	-1%	-10%	-25%	29µM*	u	-7
CCOC(=O)[C@]12CCCC=C1N(Cc1ccco1)C(=O)[C@H](CC(=O)NCc1ccccc1)C2	x	x	x	-13%	-27%	10
OC(COc1ccccc1)CN1CCCC1 (centres undefined)	2%	-13%	-12%	13%	-2%	0
CCOC(=O)C1=CNS(=O)(=O)NC1c1ccc2ccccc2c1 (centres undefined)	28%	x	x	-14%	-4%	55
CC1(c2nnc(-c3ccccc3)o2)CC(c2ccc([N+](=O)[O-])cc2)=NO1 (centres undefined)	x	x	x	u	18µM*	10
COCCCNC(=O)C[C@@H]1C[C@@]2(C(=O)OC)CCCCC=C2N(CCC2=CCCCC2)C1=O	x	x	x	u	16µM*	1
CCOc1ccc(NC(=O)CN(C)C(=O)C2=COCCO2)cc1OCC	4%	x	x	-12%	-3%	6
COc1ccc(/C=C/C(=O)NNC(=O)c2ccncc2)c(OC)c1	u	x	x	4%	11%	16
CC1CN(C(=O)Cn2cc(SCC(=O)N3CCOCC3)c3ccccc32)CC(C)O1 (centres undefined)	u	-4%	10%	-14%	6%	0
CC(=O)c1cn(CC(=O)Nc2ccccc2C)c2ccccc12	18%	u	u	8.2µM*	6.5µM*	14
Cn1cc(-c2csc(C(O)c3ccccc3)n2)cn1 (centres undefined)	x	x	x	-23%	u	45
SMILES	ELG1 DNA repair	VP16 counter	RORg inh	DT40 TDP1 CPT	DT40 TDP1 no CPT	IL-1B inflam inh
NC(=O)COC(=O)c1ccccc1OCc1ccccc1Cl	7%	11%	9%	u	-10%	8
COc1ccc(OC(=O)c2nc(SCc3ccc(C)cc3)ncc2Cl)cc1	x	x	x	u	-13%	x
N#C/C(=C/c1ccccc1OCc1ccc(F)cc1)c1ccc(C(=O)O)cc1	-6%	10%	u	-9%	11%	45
O=C(CSCc1cccc(CSCC(=O)Nc2ccc3ccccc3c2)n1)Nc1ccc2ccccc2c1	u	-14%	33%	u	15µM*	-26
Fc1ccccc1-n1c(-c2ccc3ccccc3n2)n[nH]c1=S	0%	u	1.4µM*	u	u	29
Cc1cccc(N2CCc3c2nc2ccc(Br)cc2c3N)c1	u	u	u	u	u	-94*
Cc1cc(=O)[nH]c(N/N=C/C2=C(N3CCOCC3)C(=C\c3ccc(Cl)cc3)/CC2)n1	-9%	u	u	21µM*	16µM*	14
COc1cccc(/C=C/C(=O)N2CCN(S(=O)(=O)c3ccccc3)CC2)c1	x	x	x	u	21µM*	-24
COc1cccc2c1OC1(C)CC2NC(=O)N1c1cccc(C(=O)N2CCN(c3ccccc3)CC2)c1 (centres undefined)	2%	-8%[10 µM]	19%	u	u	0
S=C(Nc1ccc(Nc2ccccc2)cc1)Nc1ccccn1	12%	2.5µM*	0.71µM*	6.5µM*	6.5µM*	u
COc1cccc(C(=O)CC(=O)C(=O)Nc2cc(OC)ccc2OC)c1	u	u	11µM*	18µM*	23µM*	22
Cc1ccc(NC(=O)CCNC(=O)c2ccc([N+](=O)[O-])cc2)cc1S(=O)(=O)N(C)C	13µM*	1%	42%	-10%	u	3
CCOC(=O)C1CCN(C(=O)Cn2ncc3c([nH]c4ccc(C)cc43)c2=O)CC1	x	x	x	-1%	6%	x
COc1ccc(NC(=O)c2ccc3c(c2)S(=O)(=O)N=C2CCCCCN23)cc1S(N)(=O)=O	x	x	x	-11%	13%	13
O=C(Cn1c(=O)c2cccn2c2cccnc21)NCc1ccccc1F	x	x	x	1%	-25%	x
O=C(Nc1ccc(Cl)cc1)c1cccc(N2C(=O)C3C4CCC(C4)C3C2=O)c1 (centres undefined)	u	-6%	-3%	u	15µM*	-15

Screens deposited in PubChem BioAssay by National Center for Advancing Translational Sciences (NCATS).
